# In PubChem BioAssay (NCI):
# Compounds without any hit were thinned out: in the full panel of roughly 83,000, 20% have a hit.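 Single-concentration screen, 48 h exposure, 96-well plates. Endpoint: percent growth. Below 10 = active.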 Values without a mark were called inactive. Activity calls are given as the source filed them.
# Tests used:
# Assay in all cases: NCI-60 one-dose screen, 48 h (100 = growth as untreated, 0 = no growth, -100 = all killed)
# Conditions in all cases: 10 µM unless noted
# [1] = test system: DU-145 prostate
# [2] = test system: K-562 leukemia
# [3] = test system: MALME-3M melanoma
# [4] = test system: MDA-MB-231 breast
# [5] = test system: RXF 393 renal
# [6] = test system: SF-268 CNS
# [7] = test system: SF-295 CNS
# [8] = test system: SF-539 CNS
# [9] = test system: UACC-257 melanoma
# [10] = test system: M14 melanoma
# [11] = test system: HCT-15 colon
# [12] = test system: HT29 colon
# [13] = test system: SNB-75 CNS
# [14] = test system: SNB-19 CNS
# [15] = test system: PC-3 prostate
# [16] = test system: SK-MEL-5 melanoma
# [17] = test system: UACC-62 melanoma
# [18] = test system: LOX IMVI melanoma
# [19] = test system: SK-MEL-28 melanoma
# [20] = test system: U251 CNS
Structure (SMILES),growth [1],growth [2],growth [3],growth [4],growth [5],growth [6] [%],growth [7],growth [8],growth [9],growth [10],growth [11],growth [12],growth [13],growth [14],growth [15],growth [16],growth [17],growth [18],growth [19],growth [20]
C=C(C)[C@@H]1CC[C@]2(CO)CC[C@]3(C)[C@H](CC[C@@H]4[C@@]5(C)CCCNC(C)(C)[C@@H]5CC[C@]43C)[C@@H]12,49.5%,-26.6% (active),-65.4% (active),46.8%,48.4%,61.2,40.4%,34.3%,-8.72% (active),-49.8% (active),3.28% (active),2.58% (active),77.1%,49.6%,25.6%,-82.5% (active),43.2%,-57.7% (active),-65.4% (active),
Cc1nn(-c2ccccc2)c(N2CCOCC2)c1/C=N/N=c1\sc2ccccc2n1C,100%,41.7%,99.4%,52.3%,88.6%,85,89.3%,84.7%,87.8%,87.5%,,66.5%,99.2%,87.3%,49%,38.5%,71.1%,57.9%,75.9%,55.2%
COc1ccc(C2CC(n3nnnc3-c3ccccc3)=NN2)cc1 (stereo unspecified),70.5%,15.6%,73.9%,40.2%,102%,75.4,27.2%,37.9%,101%,35.4%,52.4%,84.5%,76.9%,88.1%,58.4%,,13.4%,22%,94.6%,83.9%
Cc1ccc(S(=O)(=O)Nc2ccc(Cl)cc2)cc1,118%,97.6%,100%,86.6%,103%,107,91.2%,104%,105%,103%,107%,112%,82.7%,96.9%,87.2%,106%,77.2%,95.1%,97.2%,
N#Cc1ccc(-c2ccc3c(c2)NC(=O)/C3=C\c2ccc[nH]2)cc1,106%,105%,98%,45.9%,67.3%,96.6,95.7%,101%,112%,102%,58.3%,103%,57%,99.3%,84.7%,,88.4%,97.5%,107%,103%
COc1cc(C(=O)/C=C/c2c(C)n([O-])c3ccc(Cl)cc3[n+]2=O)cc(OC)c1OC,36.3%,1.97% (active),95.4%,81%,43.2%,65.5,95%,73.7%,81.2%,80.9%,29.6%,62.8%,60.4%,99.8%,46.7%,89.4%,60.4%,65.8%,80.8%,
Cn1/c(=N/NC(N)=S)ccc2ccccc21,103%,46.4%,90.8%,87.7%,102%,91.8,89.5%,97.8%,70%,86.4%,82.3%,57.9%,101%,105%,76.7%,102%,102%,102%,117%,
O=C(c1ccccc1)N1N=C(c2ccc(-n3ccc(C(F)(F)F)n3)cc2)CC1c1ccc[nH]1 (stereo unspecified),104%,65.1%,93.6%,97.6%,97.1%,98.6,97.1%,92.6%,90.1%,79%,,87.1%,80.6%,92.7%,83.3%,101%,89.6%,80%,92.2%,86%
C=C1C(=O)O[C@H]2[C@H]1CC/C(CNC(=O)/C=C/c1ccccc1F)=C\CC[C@@]1(C)O[C@@H]21,4.9% (active),2.05% (active),-43.9% (active),16.9%,-90.5% (active),47.4,75.1%,-50.4% (active),-6.45% (active),-32.5% (active),,-17.2% (active),94.1%,56.4%,37.3%,66.1%,-5.46% (active),-25% (active),-33.9% (active),52.5%
Cc1cc(C(=O)Nc2ncnc3nc[nH]c23)no1,108%,87%,105%,105%,107%,99.7,99.3%,96.9%,112%,99%,102%,103%,79.5%,96.6%,97%,101%,97%,99.4%,106%,
O=C(Nc1nc(-c2ccc(Br)cc2)cs1)c1cc(-c2ccc(Br)cc2)nc2ccc(Cl)cc12,92.6%,56.6%,105%,74.1%,100%,85,97.8%,99.1%,101%,99.1%,81.6%,72.6%,87.3%,86.7%,72.8%,91.2%,77.8%,94.8%,95.9%,
NC(=S)N/N=C(\c1ccc(Cl)cc1)C1CC1,99%,38.3%,87.1%,70%,104%,98.2,83.1%,88.6%,63.7%,87.7%,,50.6%,83.7%,104%,77.9%,89.1%,87.3%,94.2%,98.7%,92.1%
CNC(=O)Nc1ccc(-c2nc(N3CCOCC3)nc3c2cnn3C2CCOCC2)cc1,9.63% (active),20.1%,-37.6% (active),5.07% (active),-35.3% (active),15.7,-45% (active),-24.4% (active),-24.9% (active),-12.1% (active),8.73% (active),6.44% (active),-37.9% (active),7.91% (active),6.22% (active),,-39.6% (active),4.58% (active),-14.1% (active),4.14% (active)
C=C(C)[C@@H]1CC[C@]2(C(=O)NCC(=O)OC)CC[C@]3(C)[C@H](CC[C@@H]4[C@@]5(C)Cc6c([nH]c7ccccc67)C(C)(C)[C@@H]5CC[C@]43C)[C@@H]12,83.8%,44.9%,93.9%,82.2%,76%,74.7,76.7%,85.1%,75.7%,89.5%,,60.8%,114%,82.5%,49.1%,81.7%,,70.7%,,58.9%
Fc1ccc(-n2cc(COc3ncnc4sc5c(c34)CCCC5)nn2)cc1Cl,105%,95.5%,92.1%,95.8%,103%,95.8,105%,98.8%,102%,94.2%,100%,97.3%,90.5%,94.7%,89.5%,,92.2%,93.7%,110%,99.7%
C=CCn1c(SCC(=O)Nc2ccc(C(=O)/C=C/c3cc(OC)c(OC)c(OC)c3)cc2)nnc1-c1cc(OC)c(OC)c(OC)c1,24.2%,6.9% (active),92.4%,49.3%,21.4%,34.9,60.4%,4.95% (active),64.1%,18.6%,0.237% (active),-34.8% (active),37.2%,40.6%,49.9%,31.7%,33.7%,5.43% (active),66.9%,
O=c1nc2n(nc1/C=C/c1ccco1)CC(c1ccc(Cl)cc1)=NN2,115%,53.6%,92%,117%,,109,97.9%,104%,104%,104%,135%,109%,91.6%,96.5%,97.6%,99.9%,97.6%,113%,120%,115%
